From PubChem BioAssay (EPA / NIEHS)
Records with an inconclusive call do not appear. Activity calls are given as the source filed them. How the source made its calls, unless noted: active means hit-call score of the fitted dose curve at least 0.9, where 1 is the maximum; inconclusive means response in the unintended direction; inactive means score below 0.9.

Tests used:
[1] = target: Cellular tumor antigen p53 (Homo sapiens) (UniProt P04637); assay: TOX21_p53_BLA_p2_ratio: Tox21 HCT-116 p53 Agonism Beta-lactamase Assay, Ratio, Phase 2 (AID 2283592)
Chain of Cellular tumor antigen p53 (Homo sapiens) (P04637 whole entry, looked up): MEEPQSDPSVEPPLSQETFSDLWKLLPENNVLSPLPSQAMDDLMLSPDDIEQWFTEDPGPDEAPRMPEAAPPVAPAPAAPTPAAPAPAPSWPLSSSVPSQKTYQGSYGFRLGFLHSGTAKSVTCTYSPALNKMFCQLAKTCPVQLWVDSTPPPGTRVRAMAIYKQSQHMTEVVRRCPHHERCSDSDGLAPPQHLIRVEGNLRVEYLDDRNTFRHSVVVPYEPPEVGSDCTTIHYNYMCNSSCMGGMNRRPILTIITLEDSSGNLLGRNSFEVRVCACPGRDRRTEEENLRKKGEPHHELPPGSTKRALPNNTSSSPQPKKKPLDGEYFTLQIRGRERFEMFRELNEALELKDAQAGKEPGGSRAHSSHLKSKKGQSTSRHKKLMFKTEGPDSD
Method in brief: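 In this cell-based reporter format, HCT116 cells were dosed with chemicals delivered from DMSO by 217-fold dilution and incubated 16 h at 37C. Emission at 460 and 530 nm after 2 h CCF4-AM loading provided the ratio, fitted upward versus DMSO.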

[2] = target: Cellular tumor antigen p53 (Homo sapiens) (UniProt P04637); assay: TOX21_p53_BLA_p3_ratio: Tox21 HCT-116 p53 Agonism Beta-lactamase Assay, Ratio, Phase 3 (AID 2283596)
Method in brief: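 HCT116 p53-bla cells (4000/well) given compound in DMSO (217-fold dilution) after 5 h, incubated 16 h at 37C. CCF4-AM substrate 2 h at room temperature; 460/530 nm emission ratio, gain fitted against DMSO.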

[3] = target: Cellular tumor antigen p53 (Homo sapiens) (UniProt P04637); assay: TOX21_p53_BLA_p5_ratio: Tox21 HCT-116 p53 Agonism Beta-lactamase Assay, Ratio, Phase 5 (AID 2283599)
Method in brief: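 HCT-116 cells carrying a p53-inducible beta-lactamase reporter were seeded at 4000 cells/well and dosed after 5 h with compound in DMSO (217-fold dilution). After 16 h at 37C, CCF4-AM substrate was added for 2 h, and the 460/530 nm emission ratio was scored as gain-of-signal versus DMSO.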

[4] = target: Cellular tumor antigen p53 (Homo sapiens) (UniProt P04637); assay: TOX21_p53_BLA_p4_ratio: Tox21 HCT-116 p53 Agonism Beta-lactamase Assay, Ratio, Phase 4 (AID 2283601)
Method in brief: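 HCT116 cells carrying an inducible beta-lactamase reporter were plated at 4000 cells/well, rested 5 h, then exposed to compounds in DMSO (217-fold dilution) for 16 h at 37C. CCF4-AM substrate was loaded 2 h at room temperature; 460/530 nm emission ratio scored gain-of-signal versus DMSO.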

[5] = STM_H9_OrnCyssISnorm_ratio: Stemina devTOX quickPredict H9 human embryonic stem cell (hESC)-based Assay for Ornithine (ORN):Cystine (CYSS) Ratio (AID 2283714)
Method in brief: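 Undifferentiated H9 hESCs were exposed to compound for 72h with media and chemical replaced every 24h. Final 24-h conditioned media were deproteinized and analysed by UPLC-HRMS. ORN and CYSS peak areas were normalized to C13 internal standards and the ratio taken versus 0.1% DMSO.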

[6] = CCTE_Harrill_HTTr_Viability_MCF7: CCTE's 6-hour Cell Viability Assessment for the High-Throughput Transcriptomics (HTTr) Platform, in MCF-7 cells cultured in DMEM + 10% fetal bovine serum, Harrill Lab (AID 2284010; active means hit-call score of the fitted dose curve at least 0.9, where 1 is the maximum; inactive means score below 0.9)
Method in brief: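 MCF-7 cells in DMEM + 10% FBS, 384-well, exposed 6 h to an eight-point dilution series. Membrane integrity scored by high-content imaging of propidium iodide exclusion; bidirectional fit versus DMSO.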

[7] = CCTE_Harrill_HTTr_Apoptosis_MCF7: CCTE's 6-hour Apoptosis Assessment for the High-Throughput Transcriptomics (HTTr) Platform, in MCF-7 cells cultured in DMEM + 10% fetal bovine serum, Harrill Lab (AID 2284011; active means hit-call score of the fitted dose curve at least 0.9, where 1 is the maximum; inactive means score below 0.9)
Method in brief: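 Read-out: CellEvent Caspase 3/7 Green signal by high content imaging, gain-of-signal indicating apoptosis. MCF-7 cells, DMEM + 10% FBS, eight-point dilution series, 6 h exposure. Curves fitted bidirectionally relative to DMSO negative control.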

[8] = CCTE_Harrill_HTTr_CellCount_MCF7: CCTE's Cell Proliferation Assessment for the High-Throughput Transcriptomics (HTTr) Platform, Harrill Lab (AID 2284012);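 further: cells exposed to compound for six hours; intended direction is loss of nuclei count meaning fewer cells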
Method in brief: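 MCF7 cells exposed 6 hours to an eight-point dilution series; Hoechst-stained nuclei counted by high-content imaging. Bidirectional curve fitting against DMSO baseline.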

[9] = TOX21_p53_BLA_p5_viability: Viability Assessment in the Tox21 HCT-116 p53 Agonism Beta-lactamase Assay, Phase 5 (AID 2283600)
Method in brief: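 Compounds, pinned from DMSO at 217-fold dilution, were left on the cells for 16 h. The viability endpoint was ATP content measured by CellTiter-Glo luminescence, where falling signal reflects cytotoxicity.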

THRA (gene 7067) = THRA (gene 7067) (UniProt P10827); assay: TOX21_TRA_COA_Agonist_Followup_ratio: Tox21 Thyroid Hormone Receptor alpha Agonism through Coactivator Recruitment Follow-Up Assay, Ratio (AID 2283948; active means hit-call score of the fitted dose curve at least 0.9, where 1 is the maximum; inactive means score below 0.9)
Chain of THRA (gene 7067) (P10827 whole entry, looked up, the tested form may be a part): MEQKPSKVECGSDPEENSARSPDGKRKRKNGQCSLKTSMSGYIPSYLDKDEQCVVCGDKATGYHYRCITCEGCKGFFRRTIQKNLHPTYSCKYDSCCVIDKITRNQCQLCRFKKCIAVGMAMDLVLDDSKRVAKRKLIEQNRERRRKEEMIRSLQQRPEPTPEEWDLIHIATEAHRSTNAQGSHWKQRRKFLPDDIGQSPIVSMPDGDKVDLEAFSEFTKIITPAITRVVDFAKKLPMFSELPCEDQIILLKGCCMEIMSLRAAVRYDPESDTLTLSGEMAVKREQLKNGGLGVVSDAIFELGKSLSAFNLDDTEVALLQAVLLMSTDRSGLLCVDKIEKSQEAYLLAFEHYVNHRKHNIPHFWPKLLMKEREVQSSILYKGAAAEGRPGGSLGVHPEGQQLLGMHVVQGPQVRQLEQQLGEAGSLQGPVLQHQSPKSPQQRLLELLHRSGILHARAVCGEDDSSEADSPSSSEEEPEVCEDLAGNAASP
Method in brief: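 GST-TRa LBD 2.5 nM + 0.10% BSA + cpd; add fluorescein-SRC-2 200 nM, Tb-anti-GST 2 nM. TR-FRET ex 340, em 520/495 ratio. Norm: DMSO 0%, T3 100%; gain-of-signal fit.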

THRB (gene 7068) [10] = target: THRB (gene 7068) (UniProt P10828); assay: TOX21_TRB_BLA_Agonist_Followup_ratio: Tox21 Thyroid Hormone Receptor beta Agonism Beta-lactamase (BLA) Follow-Up Assay, Ratio (AID 2283954)
Chain of THRB (gene 7068) (P10828 whole entry, looked up, the tested form may be a part): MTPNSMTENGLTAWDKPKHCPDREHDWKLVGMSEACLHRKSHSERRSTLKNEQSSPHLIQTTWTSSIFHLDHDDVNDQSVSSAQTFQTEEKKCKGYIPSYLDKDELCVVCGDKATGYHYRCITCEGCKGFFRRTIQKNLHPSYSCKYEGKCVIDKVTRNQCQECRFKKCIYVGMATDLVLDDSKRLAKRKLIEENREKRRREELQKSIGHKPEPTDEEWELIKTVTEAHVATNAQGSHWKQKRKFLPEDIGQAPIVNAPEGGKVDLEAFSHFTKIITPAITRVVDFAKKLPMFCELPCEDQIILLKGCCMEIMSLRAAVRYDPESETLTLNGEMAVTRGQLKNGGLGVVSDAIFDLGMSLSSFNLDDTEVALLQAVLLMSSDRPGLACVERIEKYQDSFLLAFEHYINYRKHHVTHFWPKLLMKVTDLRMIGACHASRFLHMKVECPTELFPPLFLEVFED
Method in brief: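 Human TRβ LBD–GAL4 DBD fusion in GeneBLAzer UAS-bla HEK293T cells; 11 concentrations in triplicate, 18 h at 37°C/5% CO2, T3 as agonist control. CCF4-AM substrate 2 h at room temperature; 460:530 nm ratio fitted for gain of signal versus DMSO.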

THRB (gene 7068) [11] = target: THRB (gene 7068) (UniProt P10828); assay: TOX21_TRB_COA_Agonist_Followup_ratio: Tox21 Thyroid Hormone Receptor beta Agonism through Coactivator Recruitment Follow-Up Assay, Ratio (AID 2283963; active means hit-call score of the fitted dose curve at least 0.9, where 1 is the maximum; inactive means score below 0.9)
Method in brief: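 Signal is the 520/495 nm emission ratio (excitation 340 nm), scaled between DMSO-only wells as 0% and T3 wells as 100%. It reflects fluorescein-labeled SRC-2 peptide recruitment to GST-TRβ ligand-binding domain detected via terbium anti-GST antibody.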

[12] = target: Retinoic acid receptor RXR-alpha (Homo sapiens) (UniProt P19793); assay: TOX21_TR_RXR_BLA_Agonist_Followup_ratio: Tox21 Thyroid Hormone Receptor beta Retinoid X Receptor alpha (RXRa) Agonism Beta-lactamase (BLA) Follow-Up Assay, Ratio (AID 2283968)
Chain of Retinoic acid receptor RXR-alpha (Homo sapiens) (P19793 whole entry, looked up): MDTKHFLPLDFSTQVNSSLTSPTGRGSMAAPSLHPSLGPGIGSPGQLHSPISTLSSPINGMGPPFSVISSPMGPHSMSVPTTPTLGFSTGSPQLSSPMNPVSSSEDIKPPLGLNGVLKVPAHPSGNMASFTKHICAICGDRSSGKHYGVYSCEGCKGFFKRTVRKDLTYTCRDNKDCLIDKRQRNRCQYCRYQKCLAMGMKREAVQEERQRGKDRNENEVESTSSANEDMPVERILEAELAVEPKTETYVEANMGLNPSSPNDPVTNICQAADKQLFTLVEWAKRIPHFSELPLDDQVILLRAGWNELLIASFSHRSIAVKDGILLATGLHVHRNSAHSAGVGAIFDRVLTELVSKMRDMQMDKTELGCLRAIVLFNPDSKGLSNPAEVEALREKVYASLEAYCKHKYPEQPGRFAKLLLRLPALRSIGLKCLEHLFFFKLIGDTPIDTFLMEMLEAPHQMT
Method in brief: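 RXRa-UAS-bla HEK293T cells, 5 h attachment at 37C/5% CO2, then 11 concentrations in triplicate for 16 h; 9-cis retinoic acid positive control. FRET-B/GCCF4-AM substrate 2 h at room temperature; 460:530 nm ratio, fitted for gain versus DMSO.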

Measured: AC50

O=C(c1ccccc1)C1(O)CCCCC1
not listed: [9] | THRA (gene 7067) | THRB (gene 7068) [10] | THRB (gene 7068) [11] | [12]
inactive: all other assays above

COC(=O)C(C)(C)C
inactive: [1] | [2] | [9] | [4]

CC1OCCC1=O (configuration not stated)
inactive: [1] | [2] | [9]

NC(=O)CC[C@@H]1NC(=O)[C@H](Cc2ccccc2)NC(=O)[C@H](Cc2ccc(O)cc2)NC(=O)[C@@H](N)CSSC[C@@H](C(=O)N2CCC[C@H]2C(=O)N[C@@H](CCCN=C(N)N)C(=O)NCC(N)=O)NC(=O)[C@H](CC(N)=O)NC1=O
inactive: [1] | [2] | [3] | [4]

O=C(O)CCNC(=O)c1ccccc1
active: THRA (gene 7067) 15.2 µM | THRB (gene 7068) [10] 12.6 µM | THRB (gene 7068) [11] 16.1 µM
inactive: [1] | [2] | [3] | [4] | [12]
